# Source: publication PMC7862700, “An all-to-all approach to the identification of sequence-specific readers for epigenetic DNA modifications on cytosine”
# Assays:
# Assay in all cases: DAPPL (digital affinity profiling via proximity ligation, sequencing); 10 mM Tris-HCl pH 7.5, 50 mM NaCl, 1 mM DTT, 4% glycerol, room temperature, 30 min; GST-TFs on glutathione beads, 16-mer random dsDNA library, 0.1% formaldehyde crosslink after washing; high values mean tight binding
# [1] = target: T1, FLI1 (Homo sapiens, UniProt Q01543 1-452); details: protein: recombinant; tags: N-terminal GST; dsDNA, one strand shown
# T1 sequence: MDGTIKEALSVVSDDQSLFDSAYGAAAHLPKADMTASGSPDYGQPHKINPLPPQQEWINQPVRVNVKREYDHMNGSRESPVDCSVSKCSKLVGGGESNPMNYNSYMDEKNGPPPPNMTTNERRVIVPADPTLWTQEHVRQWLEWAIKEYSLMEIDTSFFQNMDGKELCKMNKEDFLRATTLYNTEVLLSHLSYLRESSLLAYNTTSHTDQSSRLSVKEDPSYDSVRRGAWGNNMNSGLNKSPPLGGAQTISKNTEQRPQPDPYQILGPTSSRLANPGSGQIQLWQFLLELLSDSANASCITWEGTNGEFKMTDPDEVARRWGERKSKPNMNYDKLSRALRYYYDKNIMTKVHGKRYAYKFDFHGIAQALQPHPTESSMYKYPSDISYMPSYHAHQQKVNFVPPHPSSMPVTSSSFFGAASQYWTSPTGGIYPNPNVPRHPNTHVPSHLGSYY
# In short: (§1)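 GST fusions of human transcription factors were expressed in yeast and captured with glutathione beads. Once given DNA barcodes and pooled alongside a tag-only sample, they were incubated for 30 min at room temperature with 200 nmole of a random double-stranded 16-mer DNA library in Tris/NaCl/DTT/glycerol buffer, then washed, crosslinked (0.1% formaldehyde), proximity-ligated, PCR-amplified and sequenced on an Illumina NextSeq500. The binding signal of each hexamer is its read frequency for a factor divided by its frequency for the tag-only sample.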
# [2] = target: T2, ELK1 (Homo sapiens, UniProt P19419 1-428); details: protein: recombinant; tags: N-terminal GST; dsDNA, one strand shown
# T2 sequence: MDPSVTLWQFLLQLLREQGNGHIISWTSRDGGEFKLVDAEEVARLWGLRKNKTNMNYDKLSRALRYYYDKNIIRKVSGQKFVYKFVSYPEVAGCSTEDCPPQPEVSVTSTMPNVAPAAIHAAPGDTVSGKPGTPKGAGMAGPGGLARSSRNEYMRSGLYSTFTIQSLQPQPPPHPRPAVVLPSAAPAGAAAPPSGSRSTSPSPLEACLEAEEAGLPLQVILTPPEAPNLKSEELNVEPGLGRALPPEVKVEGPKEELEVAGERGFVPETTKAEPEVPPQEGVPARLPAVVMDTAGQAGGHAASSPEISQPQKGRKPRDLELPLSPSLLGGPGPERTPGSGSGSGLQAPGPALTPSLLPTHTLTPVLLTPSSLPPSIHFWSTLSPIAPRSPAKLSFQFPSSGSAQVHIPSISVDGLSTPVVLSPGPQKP
# In short: as §1
# [3] = target: T3, GABPA (Homo sapiens, UniProt Q06546 1-454); details: protein: recombinant; tags: N-terminal GST; dsDNA, one strand shown
# T3 sequence: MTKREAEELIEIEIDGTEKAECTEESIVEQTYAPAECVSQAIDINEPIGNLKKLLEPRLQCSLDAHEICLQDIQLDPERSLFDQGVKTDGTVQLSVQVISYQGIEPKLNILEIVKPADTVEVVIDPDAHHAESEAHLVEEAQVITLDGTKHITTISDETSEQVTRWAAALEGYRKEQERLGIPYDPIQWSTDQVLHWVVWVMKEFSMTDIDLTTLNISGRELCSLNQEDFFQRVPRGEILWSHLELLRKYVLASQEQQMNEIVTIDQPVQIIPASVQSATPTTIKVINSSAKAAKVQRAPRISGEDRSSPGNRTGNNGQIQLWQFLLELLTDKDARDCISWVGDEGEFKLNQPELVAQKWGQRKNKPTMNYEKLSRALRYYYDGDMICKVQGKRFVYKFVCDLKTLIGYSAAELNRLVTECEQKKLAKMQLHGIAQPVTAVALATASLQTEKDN
# In short: as §1
# [4] = target: T4, ERG (Homo sapiens, UniProt P11308 1-479); details: protein: recombinant; tags: N-terminal GST; dsDNA, one strand shown
# T4 sequence: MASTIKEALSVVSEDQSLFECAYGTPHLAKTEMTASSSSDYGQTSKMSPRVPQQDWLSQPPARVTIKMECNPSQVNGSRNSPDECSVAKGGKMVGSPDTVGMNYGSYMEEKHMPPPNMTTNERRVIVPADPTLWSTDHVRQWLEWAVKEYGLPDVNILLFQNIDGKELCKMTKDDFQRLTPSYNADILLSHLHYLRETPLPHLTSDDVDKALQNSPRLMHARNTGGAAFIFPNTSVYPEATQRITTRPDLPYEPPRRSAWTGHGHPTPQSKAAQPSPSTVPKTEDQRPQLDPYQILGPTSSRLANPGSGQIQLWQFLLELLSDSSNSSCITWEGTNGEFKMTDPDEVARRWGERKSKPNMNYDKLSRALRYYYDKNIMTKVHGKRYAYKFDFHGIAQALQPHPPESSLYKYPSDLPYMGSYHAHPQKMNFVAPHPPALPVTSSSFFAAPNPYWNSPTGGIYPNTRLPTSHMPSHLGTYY
# In short: as §1
# [5] = target: ELF1 (Homo sapiens, UniProt P32519 1-619); details: protein: recombinant; tags: N-terminal GST; dsDNA, one strand shown
# Chain of ELF1 (P32519 whole entry): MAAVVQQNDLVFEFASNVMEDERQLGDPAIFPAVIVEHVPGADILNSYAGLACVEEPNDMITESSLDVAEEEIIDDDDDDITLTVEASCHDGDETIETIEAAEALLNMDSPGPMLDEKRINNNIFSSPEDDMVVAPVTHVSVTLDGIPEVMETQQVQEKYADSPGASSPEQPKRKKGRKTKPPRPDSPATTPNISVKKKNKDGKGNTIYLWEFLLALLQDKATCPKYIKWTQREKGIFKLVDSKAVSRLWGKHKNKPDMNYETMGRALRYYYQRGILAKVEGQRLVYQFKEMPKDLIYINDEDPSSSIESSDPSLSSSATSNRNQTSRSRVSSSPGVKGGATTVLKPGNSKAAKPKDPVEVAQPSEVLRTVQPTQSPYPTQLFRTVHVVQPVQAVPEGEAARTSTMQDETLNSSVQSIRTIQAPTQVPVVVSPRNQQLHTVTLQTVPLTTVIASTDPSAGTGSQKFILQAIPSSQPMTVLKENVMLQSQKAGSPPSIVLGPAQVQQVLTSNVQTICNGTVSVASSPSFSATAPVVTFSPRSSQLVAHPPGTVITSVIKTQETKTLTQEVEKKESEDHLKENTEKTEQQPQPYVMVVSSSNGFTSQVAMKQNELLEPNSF
# In short: as §1
# [6] = target: T5, EHF (Homo sapiens, UniProt Q9NZC4 1-300); details: protein: recombinant; tags: N-terminal GST; dsDNA, one strand shown
# T5 sequence: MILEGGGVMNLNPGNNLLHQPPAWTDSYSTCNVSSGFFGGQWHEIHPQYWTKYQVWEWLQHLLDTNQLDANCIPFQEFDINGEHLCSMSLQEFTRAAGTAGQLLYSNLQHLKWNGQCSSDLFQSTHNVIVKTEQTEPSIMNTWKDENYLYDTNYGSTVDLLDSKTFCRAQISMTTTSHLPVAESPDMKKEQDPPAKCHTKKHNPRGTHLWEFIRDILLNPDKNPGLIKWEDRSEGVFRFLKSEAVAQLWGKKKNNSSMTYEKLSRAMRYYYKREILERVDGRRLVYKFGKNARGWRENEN
# In short: as §1
# [7] = target: SPI1 (Homo sapiens, UniProt P17947 1-270); details: protein: recombinant; tags: N-terminal GST; dsDNA, one strand shown
# In short: as §1
# [8] = target: SPIB (Homo sapiens, UniProt Q01892 1-262); details: protein: recombinant; tags: N-terminal GST; dsDNA, one strand shown
# Chain of SPIB (Q01892 whole entry): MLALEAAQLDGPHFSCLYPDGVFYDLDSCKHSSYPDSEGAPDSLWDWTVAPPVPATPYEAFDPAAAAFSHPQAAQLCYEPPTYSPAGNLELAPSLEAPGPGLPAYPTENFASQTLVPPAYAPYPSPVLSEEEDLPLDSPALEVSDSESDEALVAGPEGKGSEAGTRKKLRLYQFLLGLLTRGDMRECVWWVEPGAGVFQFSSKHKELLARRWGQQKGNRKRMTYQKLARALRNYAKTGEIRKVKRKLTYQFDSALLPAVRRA
# In short: as §1
# [9] = target: T6, ELK3 (Homo sapiens, UniProt P41970 1-407); details: protein: recombinant; tags: N-terminal GST; dsDNA, one strand shown
# T6 sequence: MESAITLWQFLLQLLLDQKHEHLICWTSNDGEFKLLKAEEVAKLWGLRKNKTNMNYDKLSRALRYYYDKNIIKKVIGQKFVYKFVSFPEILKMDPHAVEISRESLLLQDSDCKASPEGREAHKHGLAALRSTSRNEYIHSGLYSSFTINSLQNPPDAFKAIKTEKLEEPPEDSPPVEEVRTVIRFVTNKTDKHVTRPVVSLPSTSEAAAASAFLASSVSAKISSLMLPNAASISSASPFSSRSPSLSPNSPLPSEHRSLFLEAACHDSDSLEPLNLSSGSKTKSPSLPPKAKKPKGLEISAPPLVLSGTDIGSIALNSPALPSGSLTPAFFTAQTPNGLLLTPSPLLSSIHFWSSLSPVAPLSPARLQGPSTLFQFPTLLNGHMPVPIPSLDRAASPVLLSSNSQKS
# In short: as §1
# [10] = target: T7, FEV (Homo sapiens, UniProt Q99581 1-238); details: protein: recombinant; tags: N-terminal GST; dsDNA, one strand shown
# T7 sequence: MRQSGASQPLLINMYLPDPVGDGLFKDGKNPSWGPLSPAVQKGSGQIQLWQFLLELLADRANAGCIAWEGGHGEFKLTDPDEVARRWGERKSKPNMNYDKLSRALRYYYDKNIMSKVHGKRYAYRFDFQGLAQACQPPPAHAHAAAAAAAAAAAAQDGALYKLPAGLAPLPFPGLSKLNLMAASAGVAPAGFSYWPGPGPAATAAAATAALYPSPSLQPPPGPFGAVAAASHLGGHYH
# In short: as §1
# [11] = target: ETV5 (Homo sapiens, UniProt P41161 1-510); details: protein: recombinant; tags: N-terminal GST; dsDNA, one strand shown
# Chain of ETV5 (P41161 whole entry): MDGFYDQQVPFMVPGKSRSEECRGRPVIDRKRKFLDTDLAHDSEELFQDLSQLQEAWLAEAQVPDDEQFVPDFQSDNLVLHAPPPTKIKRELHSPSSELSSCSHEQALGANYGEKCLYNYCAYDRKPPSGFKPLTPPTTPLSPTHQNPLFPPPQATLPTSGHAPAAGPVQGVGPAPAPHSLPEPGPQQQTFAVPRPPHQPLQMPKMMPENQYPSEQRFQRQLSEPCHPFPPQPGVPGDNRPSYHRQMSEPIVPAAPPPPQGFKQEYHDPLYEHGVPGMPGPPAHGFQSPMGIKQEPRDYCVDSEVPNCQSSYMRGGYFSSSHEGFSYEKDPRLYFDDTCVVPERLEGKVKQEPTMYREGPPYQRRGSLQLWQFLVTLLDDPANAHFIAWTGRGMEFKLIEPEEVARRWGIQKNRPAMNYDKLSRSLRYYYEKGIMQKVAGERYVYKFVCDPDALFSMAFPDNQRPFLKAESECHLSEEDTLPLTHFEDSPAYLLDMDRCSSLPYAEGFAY
# In short: as §1
# [12] = target: HSF1 (Homo sapiens, UniProt Q00613 1-529); details: protein: recombinant; tags: N-terminal GST; chain copies: 3; dsDNA, one strand shown
# Chain of HSF1 (Q00613 whole entry): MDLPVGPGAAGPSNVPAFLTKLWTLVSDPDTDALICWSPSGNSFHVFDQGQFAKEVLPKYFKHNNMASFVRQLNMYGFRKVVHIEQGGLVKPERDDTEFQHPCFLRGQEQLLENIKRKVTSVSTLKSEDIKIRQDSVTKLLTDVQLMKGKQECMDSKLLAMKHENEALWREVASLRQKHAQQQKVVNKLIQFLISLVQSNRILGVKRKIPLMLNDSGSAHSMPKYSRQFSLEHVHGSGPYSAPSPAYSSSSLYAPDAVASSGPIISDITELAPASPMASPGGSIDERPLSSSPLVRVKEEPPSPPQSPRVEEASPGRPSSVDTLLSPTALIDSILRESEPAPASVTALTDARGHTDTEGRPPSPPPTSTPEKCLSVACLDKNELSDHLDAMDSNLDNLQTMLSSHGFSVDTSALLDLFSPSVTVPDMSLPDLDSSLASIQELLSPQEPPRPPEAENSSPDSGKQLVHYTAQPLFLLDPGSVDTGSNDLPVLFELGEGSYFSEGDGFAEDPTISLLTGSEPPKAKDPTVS
# In short: as §1
# [13] = target: T8, SPIC (Homo sapiens, UniProt Q8N5J4 1-248); details: protein: recombinant; tags: N-terminal GST; dsDNA, one strand shown
# T8 sequence: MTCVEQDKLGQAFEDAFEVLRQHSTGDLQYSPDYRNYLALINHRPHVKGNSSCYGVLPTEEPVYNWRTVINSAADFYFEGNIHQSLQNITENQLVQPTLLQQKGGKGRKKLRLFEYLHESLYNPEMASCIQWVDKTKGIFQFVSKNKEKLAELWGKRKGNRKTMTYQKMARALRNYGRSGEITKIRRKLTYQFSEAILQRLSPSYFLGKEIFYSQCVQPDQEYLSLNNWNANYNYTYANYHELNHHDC
# In short: as §1
# [14] = target: ELF4 (Homo sapiens, UniProt Q99607 1-663); details: protein: recombinant; tags: N-terminal GST; dsDNA, one strand shown
# Chain of ELF4 (Q99607 whole entry): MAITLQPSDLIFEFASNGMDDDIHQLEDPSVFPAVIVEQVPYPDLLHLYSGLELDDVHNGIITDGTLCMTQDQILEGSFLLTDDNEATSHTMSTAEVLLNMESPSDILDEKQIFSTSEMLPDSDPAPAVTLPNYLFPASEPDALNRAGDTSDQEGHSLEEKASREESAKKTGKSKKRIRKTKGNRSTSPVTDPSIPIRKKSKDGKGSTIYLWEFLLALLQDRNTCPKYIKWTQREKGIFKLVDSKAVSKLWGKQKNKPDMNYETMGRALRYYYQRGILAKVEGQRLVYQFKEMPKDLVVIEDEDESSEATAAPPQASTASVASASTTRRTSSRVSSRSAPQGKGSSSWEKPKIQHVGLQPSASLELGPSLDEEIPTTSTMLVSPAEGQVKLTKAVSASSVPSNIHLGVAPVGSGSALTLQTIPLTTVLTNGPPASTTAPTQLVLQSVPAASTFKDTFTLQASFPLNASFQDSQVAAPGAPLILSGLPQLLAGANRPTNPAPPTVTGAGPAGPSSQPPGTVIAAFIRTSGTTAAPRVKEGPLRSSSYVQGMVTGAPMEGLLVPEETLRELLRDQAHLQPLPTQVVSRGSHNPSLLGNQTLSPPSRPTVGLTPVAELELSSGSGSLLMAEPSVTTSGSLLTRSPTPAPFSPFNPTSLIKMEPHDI
# In short: as §1
# [15] = target: T9, ELK4 (Homo sapiens, UniProt P28324-2 1-405); details: protein: recombinant; tags: N-terminal GST; dsDNA, one strand shown
# T9 sequence: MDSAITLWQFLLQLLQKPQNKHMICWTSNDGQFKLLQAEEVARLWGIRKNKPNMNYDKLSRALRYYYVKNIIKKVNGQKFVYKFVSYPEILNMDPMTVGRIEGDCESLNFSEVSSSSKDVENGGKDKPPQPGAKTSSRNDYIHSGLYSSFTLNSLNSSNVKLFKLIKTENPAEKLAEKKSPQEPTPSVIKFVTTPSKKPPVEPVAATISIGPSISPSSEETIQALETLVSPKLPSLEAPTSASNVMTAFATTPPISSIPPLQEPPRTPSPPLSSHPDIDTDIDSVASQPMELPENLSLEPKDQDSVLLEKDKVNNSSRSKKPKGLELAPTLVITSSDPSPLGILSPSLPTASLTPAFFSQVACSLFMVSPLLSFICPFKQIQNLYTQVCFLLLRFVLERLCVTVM
# In short: as §1
# [16] = target: T10, ETV2 (Homo sapiens, UniProt O00321 1-342); details: protein: recombinant; tags: N-terminal GST; dsDNA, one strand shown
# T10 sequence: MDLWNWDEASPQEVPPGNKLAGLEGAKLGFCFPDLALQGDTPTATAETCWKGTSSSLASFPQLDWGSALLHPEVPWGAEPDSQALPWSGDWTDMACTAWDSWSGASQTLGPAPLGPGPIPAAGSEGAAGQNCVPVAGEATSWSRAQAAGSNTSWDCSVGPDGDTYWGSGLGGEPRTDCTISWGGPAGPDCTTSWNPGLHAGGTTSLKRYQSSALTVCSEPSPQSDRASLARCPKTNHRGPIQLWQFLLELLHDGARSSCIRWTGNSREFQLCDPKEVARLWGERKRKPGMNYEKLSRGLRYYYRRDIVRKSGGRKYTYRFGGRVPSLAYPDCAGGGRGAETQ
# In short: as §1
# [17] = target: T11, ELF3 (Homo sapiens, UniProt P78545 1-371); details: protein: recombinant; tags: N-terminal GST; dsDNA, one strand shown
# T11 sequence: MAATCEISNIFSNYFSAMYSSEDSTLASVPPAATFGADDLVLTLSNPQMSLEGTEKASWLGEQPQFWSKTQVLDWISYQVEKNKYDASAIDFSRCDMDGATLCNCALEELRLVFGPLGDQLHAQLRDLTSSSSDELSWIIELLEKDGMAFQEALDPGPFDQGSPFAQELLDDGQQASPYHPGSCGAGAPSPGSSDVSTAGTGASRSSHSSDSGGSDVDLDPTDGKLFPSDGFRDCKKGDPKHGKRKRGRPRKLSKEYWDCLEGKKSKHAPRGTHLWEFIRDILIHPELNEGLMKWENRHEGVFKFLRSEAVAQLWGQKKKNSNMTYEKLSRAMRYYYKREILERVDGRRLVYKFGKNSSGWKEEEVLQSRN
# In short: as §1
# [18] = target: CRX (Homo sapiens, UniProt O43186 1-299); details: protein: recombinant; tags: N-terminal GST; dsDNA, one strand shown
# Chain of CRX (O43186 whole entry): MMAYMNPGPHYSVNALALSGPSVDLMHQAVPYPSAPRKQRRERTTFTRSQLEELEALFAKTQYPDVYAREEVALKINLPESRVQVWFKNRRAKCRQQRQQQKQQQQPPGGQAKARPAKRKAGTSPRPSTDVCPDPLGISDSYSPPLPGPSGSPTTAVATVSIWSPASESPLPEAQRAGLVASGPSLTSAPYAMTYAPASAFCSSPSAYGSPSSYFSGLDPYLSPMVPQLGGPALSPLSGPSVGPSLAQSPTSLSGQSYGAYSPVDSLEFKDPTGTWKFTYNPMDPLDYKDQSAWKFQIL
# In short: as §1
# [19] = target: ETV1 (Homo sapiens, UniProt P50549 1-477); details: protein: recombinant; tags: N-terminal GST; dsDNA, one strand shown
# Chain of ETV1 (P50549 whole entry): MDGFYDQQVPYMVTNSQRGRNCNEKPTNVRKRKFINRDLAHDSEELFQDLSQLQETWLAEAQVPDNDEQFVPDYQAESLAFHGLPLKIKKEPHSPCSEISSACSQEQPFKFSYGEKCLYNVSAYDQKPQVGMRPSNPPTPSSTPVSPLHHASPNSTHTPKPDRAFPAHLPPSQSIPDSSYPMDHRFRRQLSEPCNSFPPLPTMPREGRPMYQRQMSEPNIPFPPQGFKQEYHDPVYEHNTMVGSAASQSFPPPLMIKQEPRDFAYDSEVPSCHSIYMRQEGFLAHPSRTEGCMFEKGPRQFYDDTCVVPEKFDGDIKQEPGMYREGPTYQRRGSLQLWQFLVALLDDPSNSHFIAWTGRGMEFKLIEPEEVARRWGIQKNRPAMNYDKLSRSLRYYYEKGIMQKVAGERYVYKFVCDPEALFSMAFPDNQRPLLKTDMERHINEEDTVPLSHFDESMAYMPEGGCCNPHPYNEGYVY
# In short: as §1
sequence,measurement,setting,value
TACAGA,binding signal,[1],"1.08 fold enrichment (6-mer frequency, TF over GST control)"
same,binding signal,[2],"1.14 fold enrichment (6-mer frequency, TF over GST control)"
same,binding signal,[3],"1.25 fold enrichment (6-mer frequency, TF over GST control)"
same,binding signal,[4],"1.11 fold enrichment (6-mer frequency, TF over GST control)"
same,binding signal,[5],"1.14 fold enrichment (6-mer frequency, TF over GST control)"
same,binding signal,[6],"1.11 fold enrichment (6-mer frequency, TF over GST control)"
same,binding signal,[7],"1.13 fold enrichment (6-mer frequency, TF over GST control)"
same,binding signal,[8],"1.16 fold enrichment (6-mer frequency, TF over GST control)"
same,binding signal,[9],"1.06 fold enrichment (6-mer frequency, TF over GST control)"
same,binding signal,[10],"1.13 fold enrichment (6-mer frequency, TF over GST control)"
same,binding signal,[11],"1.12 fold enrichment (6-mer frequency, TF over GST control)"
same,binding signal,[12],"1.28 fold enrichment (6-mer frequency, TF over GST control)"
same,binding signal,[13],"1.25 fold enrichment (6-mer frequency, TF over GST control)"
same,binding signal,[14],"1.13 fold enrichment (6-mer frequency, TF over GST control)"
same,binding signal,[15],"1.1 fold enrichment (6-mer frequency, TF over GST control)"
same,binding signal,[16],"1.25 fold enrichment (6-mer frequency, TF over GST control)"
same,binding signal,[17],"1.11 fold enrichment (6-mer frequency, TF over GST control)"
same,binding signal,[18],"1.25 fold enrichment (6-mer frequency, TF over GST control)"
same,binding signal,[19],"1.16 fold enrichment (6-mer frequency, TF over GST control)"
